Rac1 act GTP bind – alters GTP binding to activated mutant human Rac1; P63000; GST-Rac1 activated beads, fluorescent GTP binding, flow cytometry; actives lie on both sides; 100% means binding = to untreated wells; percent activity (GTP binding), % at 10 µM; hit rate 0.11% among 190,000; AID 764;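 active means GTP binding at least 20 percentage points away from the 100% baseline, in either direction, so actives lie on both sides; inconclusive means Compound likely fluorescent itself, or too few beads counted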
Cdc42 wt GTP – changes GTP binding to wildtype human Cdc42; GST-Cdc42 beads, Bodipy-GTP binding, flow cytometry; actives lie on both sides; percent activity (GTP binding), % at 10 µM; P60953; hit rate 0.2% among 190,000;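 active means percent activity GTP binding at least 20 points away from the 100% baseline, either down as inhibitor or up as activator; inconclusive means compound flagged as likely green fluorescent from well-wide comparison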;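 further: median bead fluorescence of bound Bodipy-FL-GTP at 100 nM; 0% = excess unlabeled GTP control and 100% = no compound control; below 100% means less GTP binding so inhibitor and above means activator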
Target sequence (P60953 whole entry, looked up): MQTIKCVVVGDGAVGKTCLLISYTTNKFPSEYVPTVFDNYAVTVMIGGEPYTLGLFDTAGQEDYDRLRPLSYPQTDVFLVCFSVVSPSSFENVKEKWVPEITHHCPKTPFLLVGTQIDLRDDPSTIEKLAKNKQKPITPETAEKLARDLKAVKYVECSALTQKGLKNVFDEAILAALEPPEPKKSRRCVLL
Rac1 wt GTP bind – alters GTP binding to wildtype human Rac1; hit rate 0.27% among 190,000; GTP binding activity (% of control), % at 10 µM; AID 757; GST-Rac1 beads, fluorescent GTP binding, flow cytometry; actives lie on both sides; 0 = cold GTP competed, 100 = untreated; P63000;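 active means GTP binding activity at least 20 points away from the 100% control level, either lower or higher; inconclusive means compound flagged as likely green fluorescent, judged across all proteins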
HRas wt GTP – human HRas wildtype GTP binding, change in either direction; GST-Ras wt beads, Bodipy-FL-GTP binding, flow cytometry; actives lie on both sides; P01112; hit rate 0.14% among 190,000; GTP binding activity, % at 10 µM;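 active means GTP binding activity at least 20% away from the 100% baseline, either lowered as inhibitor or raised as activator; inconclusive means flagged as likely green fluorescent, judged across all proteins in the well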;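 further: 0% = unlabeled GTP competition control and 100% = no-compound control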
Target sequence (P01112 whole entry, looked up): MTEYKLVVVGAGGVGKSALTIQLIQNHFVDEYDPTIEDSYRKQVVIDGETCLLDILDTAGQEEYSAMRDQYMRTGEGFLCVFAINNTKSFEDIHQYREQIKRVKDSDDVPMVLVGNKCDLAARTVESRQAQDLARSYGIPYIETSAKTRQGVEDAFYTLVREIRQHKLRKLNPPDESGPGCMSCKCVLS
Rab7 wt GTP bind – dog Rab7 wildtype GTP binding, inhibitors and activators; GST-Rab7 beads, fluorescent GTP binding, flow cytometry; actives lie on both sides; untreated = 100%, excess cold GTP = 0%; GTP binding activity (percent of control), % at 10 µM; hit rate 0.055% among 190,000;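 active means fluorescent GTP binding to Rab7 beads changed by at least 20 points from the 100% baseline, either direction, mostly lower; inconclusive means compound itself probably fluorescent, or too few beads counted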;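 further: median green fluorescence of bound Bodipy-FL-GTP per Rab7 bead population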
Rab2 wt GTP – changes GTP binding to wildtype dog Rab2A, up or down. AID 760. GTP binding activity, % at 10 µM. GST-Rab2 wt beads, Bodipy-GTP binding, flow cytometry. hit rate 0.19% among 190,000;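 active means GTP binding activity at least 20 points away from 100%, either lowered or raised; inconclusive means signal likely due to the compound's own green fluorescence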;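 further: 0% = beads with excess unlabeled GTP and 100% = no-compound control corrected for plate trend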
Active calls of the source: *; ? = inconclusive; [ ] = dose if it differs, or a comment. Most compounds without a hit are left out; they make up all but 0.37% or so of the library.

SMILES	Rac1 act GTP bind	Cdc42 wt GTP	Rac1 wt GTP bind	HRas wt GTP	Rab7 wt GTP bind	Rab2 wt GTP
COc1cccc(OC)c1-c1nn2c(-c3cc(-c4ccccc4)n[nH]3)nnc2s1	?	179.0*[activator]	206.0*[activator]	162.0*[activator]	?	167.0*[activator]
COc1ccc2nc(C)cc(SCC(=O)N/N=C/c3cccc4ccccc34)c2c1	97.0	98.0	98.0	98.0	97.0	98.0
Nc1nc(N2CCN(c3ccc(F)cc3)CC2)n[nH]1	95.0	96.0	101.0	97.0	97.0	99.0
Cc1nn(Cc2ccccc2)c(C)c1NC(=O)CSc1nc2c(c(C(F)(F)F)n1)CCc1ccccc1-2	88.0	84.0	75.0*	85.0	92.0	83.0
OCCC1CN(Cc2ccccc2O)CCN1CCc1ccccc1 (stereo not given)	13.0*	16.0*	12.0*	18.0*	10.0*	16.0*
COc1ccc(-c2csc(NC(=O)c3cccs3)c2C(=O)O)cc1OC	95.0	92.0	91.0	92.0	102.0	90.0
COc1cc(/C=N/Nc2ccccc2C(F)(F)F)ccc1O	93.0	90.0	94.0	94.0	103.0	97.0
CC(=O)c1ccc(NC(=O)C(C)n2nc(-c3ccccc3)c3cc(Cl)ccc32)cc1 (stereo not given)	99.0	100.0	104.0	97.0	96.0	98.0
Cc1cccc(/C=N/N(CCO)C2=NS(=O)(=O)c3ccccc32)c1	84.0	82.0	68.0*	80.0	92.0	81.0
COc1ccc(-c2cc(C#N)nc(N3CCN(C)CC3)n2)cc1	101.0	102.0	107.0	101.0	98.0	103.0
Nc1nc2c(c(=O)[nH]1)C(c1cccc3ccccc13)C1=C(N2)c2ccccc2C1=O (stereo not given)	87.0	79.0*	74.0*	83.0	91.0	79.0*
Cc1sc2ncnc(N/N=C/c3ccc(O)cc3)c2c1C	93.0	93.0	82.0	80.0	88.0	77.0*
Cn1c(C(=O)OCC(=O)NCc2ccco2)cc2sccc21	99.0	101.0	105.0	99.0	98.0	100.0
CC1(C)Cc2ccccc2C(C(Cc2ccccc2)C(N)=O)=N1 (stereo not given)	95.0	95.0	97.0	94.0	95.0	95.0
COc1cc(/C=N/Nc2nncn2/N=C/c2ccc(O)c(OC)c2)ccc1O	86.0	77.0*	75.0*	76.0*	91.0	79.0*
Cc1ccc(Sc2cc(Cl)nc(N)n2)cc1	95.0	94.0	93.0	94.0	98.0	92.0
COc1cc(NS(=O)(=O)c2ccc(N)cc2)nc(OC)n1	102.0	106.0	102.0	101.0	97.0	99.0
Fc1cccc(Nc2ncnc3[nH]ncc23)c1	91.0	88.0	79.0*	87.0	104.0	88.0
C=CC#CC[N+]1(CC#Cc2ccccc2)CCOCC1	116.0	107.0	128.0*[activator]	106.0	101.0	100.0
O=Nc1c(O)[nH]c2ccc(F)cc12	93.0	94.0	100.0	96.0	102.0	96.0
N#C/C(=C/c1ccc([N+](=O)[O-])cc1)C(=O)Nc1ccccc1O	97.0	91.0	98.0	96.0	94.0	93.0
Cc1ccc(Sc2ncccc2C(=O)O)c(C)c1	127.0*[activator]	126.0*[activator]	135.0*[activator]	123.0*[activator]	106.0	124.0*[activator]
COc1cc2c(cc1OC)-c1cc(N3CCCCCC3)nc(=O)n1CC2	98.0	98.0	97.0	96.0	98.0	96.0
COc1cc(/C=N/Nc2nn3cnnc3c3ccccc23)ccc1O	?	58.0*	75.0*	62.0*	81.0	72.0*
COc1ccc(-n2cccc2/C=C2/NC(=O)N(c3cccc(Cl)c3)C2=O)cc1	100.0	101.0	102.0	100.0	104.0	100.0
SMILES	Rac1 act GTP bind	Cdc42 wt GTP	Rac1 wt GTP bind	HRas wt GTP	Rab7 wt GTP bind	Rab2 wt GTP
COC(=O)c1ccc(COc2ccccc2/C=N/Nc2cccc(C(=O)O)c2)cc1	128.0*[activator]	124.0*[activator]	141.0*[activator]	121.0*[activator]	126.0*[activator]	128.0*[activator]
O=C(O)c1ccc(CNC(=O)c2ccc(C(F)(F)F)cc2)cc1	92.0	92.0	97.0	96.0	99.0	93.0
O=C1c2ccccc2CCC12N=NCC2c1ccccc1 (stereo not given)	96.0	98.0	96.0	99.0	91.0	93.0
OC(c1ccc(OCc2ccccc2)cc1)c1nnc(-c2ccccc2)o1 (stereo not given)	78.0*	75.0*	74.0*	82.0	92.0	81.0
COc1ccc(-n2c(C)cc(C(=O)Cn3nc(C(=O)O)c4ccccc4c3=O)c2C)cc1	84.0	83.0	83.0	88.0	89.0	81.0
COc1cc(C(C(=O)NCc2ccccc2)N(Cc2ccco2)C(=O)c2cnccn2)cc(OC)c1OC (stereo not given)	99.0	99.0	106.0	100.0	101.0	96.0
CCOC(=O)c1cnc(SCCN2CCOCC2)nc1N	95.0	94.0	97.0	97.0	102.0	100.0
COc1ccc(S(=O)(=O)Cc2ccc(C(=O)N3CCN(c4cc(Cl)ccc4C)CC3)o2)cc1	76.0*	74.0*	76.0*	80.0	77.0*	72.0*
OC(c1cccc(OCc2ccccc2)c1)c1nnc(-c2ccccc2)o1 (stereo not given)	95.0	100.0	103.0	97.0	98.0	97.0
CC(C)N1CCN(CC#Cc2ccccc2)CC1CCO (stereo not given)	97.0	98.0	102.0	101.0	100.0	99.0
CC(C(=O)Nc1ccc(S(=O)(=O)N2CCOCC2)cc1)N1C(=O)C2CC=CCC2C1=O (stereo not given)	95.0	99.0	98.0	99.0	104.0	98.0
Cc1ccc(C)c(OCCn2cc(/C=C(\C#N)C(=O)NCc3ccco3)c3ccccc32)c1	99.0	99.0	101.0	101.0	99.0	101.0
COc1ccc2o/c(=N/NC(=O)c3cccs3)c(C(N)=O)cc2c1	80.0	60.0*	57.0*	61.0*	91.0	61.0*
N=c1oc2ccc3ccccc3c2cc1-c1nc(-c2ccccc2)cs1	82.0	83.0	79.0*	82.0	92.0	79.0*
CCCn1c(SCC(=O)N2CCCC(C)C2)nnc1-c1ccccn1 (stereo not given)	96.0	93.0	93.0	97.0	103.0	97.0
COc1ccc(OC)c(Nc2nc(-c3sc(N)nc3C)cs2)c1	88.0	77.0*	79.0*	79.0*	90.0	87.0
O=C(CSc1ccc2nnc(-c3ccccn3)n2n1)Nc1nccs1	73.0*	65.0*	54.0*	68.0*	80.0	62.0*
CC1=CC(=O)C=C(C)C1=NOS(=O)(=O)c1ccccc1	78.0*	91.0	89.0	92.0	90.0	88.0
CCOC(=O)COc1ccc(Br)cc1/C=C/c1[nH]c(=O)[nH]c(=O)c1[N+](=O)[O-]	88.0	83.0	83.0	89.0	100.0	92.0
N#CCCN(/N=C/c1cccnc1)C1=NS(=O)(=O)c2ccccc21	95.0	89.0	85.0	87.0	96.0	87.0
COc1ccc(-c2csc(C3=C(O)CN(C(C)C)C3=N)n2)cc1OC	86.0	73.0*	73.0*	76.0*	97.0	76.0*

Screens (PubChem BioAssay)
